Assay results: PubChem BioAssay (NCI)
This is part of a sample that, as a whole, favours compounds with a hit. Of some 83,000 tested, about 20% had one in any assay.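 Method: cells in 96-well plates; compound added at one concentration; 48 h incubation; percent growth measured; values under 10 scored active.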 Calls of active or inactive are those of the source.

What was measured:
Assay in all cases: NCI-60 one-dose screen, 48 h (100 = growth as untreated, 0 = no growth, -100 = all killed)
Details in all cases: 10 µM
T-47D breast = test system: T-47D breast
BT-549 breast = test system: BT-549 breast
MDA-MB-435 melanoma = test system: MDA-MB-435 melanoma
SW-620 colon = test system: SW-620 colon
MCF7 breast = test system: MCF7 breast
HCT-116 colon = test system: HCT-116 colon
HCC-2998 colon = test system: HCC-2998 colon
KM12 colon = test system: KM12 colon
MDA-MB-468 breast = test system: MDA-MB-468 breast

Measured: growth

O=C(CSc1nnc(-c2c[nH]c3ccccc23)n1-c1ccccc1)Nc1ccc(C(=O)/C=C/c2cccc([N+](=O)[O-])c2)cc1
inactive: T-47D breast 57.5% | BT-549 breast 93.5% | MDA-MB-435 melanoma 98.9% | SW-620 colon 101% | HCC-2998 colon 62.7% | KM12 colon 88.7% | MDA-MB-468 breast 75.4%
active: MCF7 breast -6.63% | HCT-116 colon -54%

CN1CCN(c2ccc(Nc3nc(N4CCN(S(=O)(=O)c5ccc(F)cc5)CC4)c4sccc4n3)cc2)CC1
inactive: BT-549 breast 65.2%
active: T-47D breast -62.7% | MDA-MB-435 melanoma -100% | SW-620 colon -63.8% | MCF7 breast -77.6% | HCT-116 colon -51.1% | HCC-2998 colon -90.7% | KM12 colon -74.8% | MDA-MB-468 breast -96.7%

N#Cc1c(-c2ccc(F)cc2)nc(SCc2ccc([N+](=O)[O-])cc2)nc1N1CCOCC1
inactive: T-47D breast 55.5% | BT-549 breast 58.5% | MDA-MB-435 melanoma 84% | SW-620 colon 80.5% | MCF7 breast 58.5% | HCT-116 colon 64.4% | HCC-2998 colon 90.7% | KM12 colon 84.9% | MDA-MB-468 breast 50.6%

CN1CCN(Cc2ccc(NC(=O)c3cncc(C#Cc4cnc5ccc(N[C@@H]6CCOC6)nn45)c3)cc2C(F)(F)F)CC1
active: T-47D breast -63.2% | BT-549 breast -71.3% | MDA-MB-435 melanoma -87.6% | SW-620 colon -41.9% | MCF7 breast -88.1% | HCT-116 colon -63.9% | HCC-2998 colon -99.7% | KM12 colon -90.7% | MDA-MB-468 breast -96.2%

N#Cc1ccc(-c2nn(-c3ccc(C(=O)O)cc3)cc2CNc2cc(Cl)cc(Cl)c2)cc1
inactive: T-47D breast 25.9% | MDA-MB-435 melanoma 40.1% | SW-620 colon 49.2% | MCF7 breast 27.3% | HCT-116 colon 12.5% | KM12 colon 18.6% | MDA-MB-468 breast 43.4%
active: BT-549 breast -1.57% | HCC-2998 colon 9.16%

O=c1oc2ccc(-c3ccc(F)cc3F)cc2c(=O)n1-c1ccc(F)c(Cl)c1
active: T-47D breast -11.8% | BT-549 breast -51.9% | MDA-MB-435 melanoma -17.7% | SW-620 colon 3.17% | MCF7 breast -17.2% | HCT-116 colon 4.77% | HCC-2998 colon 2.58% | KM12 colon -22.7% | MDA-MB-468 breast -47%

Cc1ccc(-c2nc3ccc(C(=O)N=Nc4c(O)[nH]c5ccc(Cl)cc45)cc3[nH]2)cc1
active: T-47D breast -4.44% | BT-549 breast -1.74% | MDA-MB-435 melanoma -61.5% | SW-620 colon -34% | MCF7 breast -26.9% | HCT-116 colon 0.963% | HCC-2998 colon -66.8% | KM12 colon 4.98% | MDA-MB-468 breast -75%

Cc1ccc(/C=C(\C#N)n2nnc3c(F)cccc32)cc1
active: BT-549 breast -13.4% | MDA-MB-435 melanoma 8.1% | MCF7 breast 8.62% | HCC-2998 colon -20.1% | KM12 colon -1.08%
inactive: T-47D breast 24.5% | SW-620 colon 14% | HCT-116 colon 27% | MDA-MB-468 breast 37.8%

O=C(CS(=O)(=O)c1oc(-c2ccc(Cl)cc2)nc1S(=O)(=O)c1ccccc1)N1CCCC1
active: T-47D breast -66.9% | BT-549 breast -3.43% | MDA-MB-435 melanoma -41.8% | SW-620 colon -70.1% | MCF7 breast -70.1% | HCT-116 colon 0.106% | MDA-MB-468 breast -90.5%
inactive: HCC-2998 colon 21.8% | KM12 colon 61.7%

Cc1ccc(NC(=O)c2ccc(-n3c(=O)[nH]c4ccccc4c3=O)cc2)cc1
inactive: T-47D breast 80.4% | BT-549 breast 24.4% | MDA-MB-435 melanoma 102% | SW-620 colon 113% | MCF7 breast 87.5% | HCT-116 colon 92.4% | HCC-2998 colon 108% | KM12 colon 96.7% | MDA-MB-468 breast 82.2%

COc1cc(/C=C/C(=O)c2cc(OC)c(OC)c(OC)c2)ccc1Oc1nc(Nc2ccc(F)cc2)nc(N(C)C)n1
active: BT-549 breast -89.8% | MDA-MB-435 melanoma -62.4% | SW-620 colon 1.14% | MCF7 breast 2.35% | HCT-116 colon -77.6% | HCC-2998 colon -81.5% | KM12 colon -41.1% | MDA-MB-468 breast -39.6%
inactive: T-47D breast 25.9%

Cc1cccc(-c2nc(Nc3ccccc3C(=O)O)c3ccccc3n2)c1
inactive: T-47D breast 26.8% | MDA-MB-435 melanoma 44.6% | SW-620 colon 35.5% | MCF7 breast 24% | HCT-116 colon 22.7% | HCC-2998 colon 27.1% | KM12 colon 30%
active: BT-549 breast -0.675% | MDA-MB-468 breast -15.1%

COc1ccc2[nH]c(O)c(N=NC(=O)c3cc(-c4ccc(C)cc4)nc4ccccc34)c2c1
inactive: T-47D breast 69% | BT-549 breast 139% | MDA-MB-435 melanoma 95.4% | SW-620 colon 107% | MCF7 breast 61% | HCT-116 colon 78.1% | HCC-2998 colon 115% | KM12 colon 95.1% | MDA-MB-468 breast 76.2%

COc1ccc2c3nc4cc(C)c(C)cc4nc3n(CCN(C)C)c2c1
inactive: BT-549 breast 39.4%
active: T-47D breast -12.2% | MDA-MB-435 melanoma -76.1% | SW-620 colon -51.6% | MCF7 breast -16.6% | HCT-116 colon -61.1% | HCC-2998 colon -56.1% | KM12 colon -18% | MDA-MB-468 breast -10.9%
